# Calls of active or inactive are those of the source.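 How the source made its calls: active means relative activity ratio in the reporter plus Dax-1 wells above 5 or under 0.1 at any tested dose; inactive means ratio stays between 0.1 and 5 at every dose.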
# Target: DAX1 (UniProt P51843)
# Experiment: DAX1 repression relief on CAT reporter, dose response, DAX1 inhibitor project, cell-based, CAT activity, absorbance, powder samples (AID 624301)
# Settings: HEK293 Gal4-DAX1 CAT reporter, ELISA absorbance; CAT reporter with DAX1, at 100 µM (top of the series)
# Chain of DAX1 (P51843 whole entry, looked up): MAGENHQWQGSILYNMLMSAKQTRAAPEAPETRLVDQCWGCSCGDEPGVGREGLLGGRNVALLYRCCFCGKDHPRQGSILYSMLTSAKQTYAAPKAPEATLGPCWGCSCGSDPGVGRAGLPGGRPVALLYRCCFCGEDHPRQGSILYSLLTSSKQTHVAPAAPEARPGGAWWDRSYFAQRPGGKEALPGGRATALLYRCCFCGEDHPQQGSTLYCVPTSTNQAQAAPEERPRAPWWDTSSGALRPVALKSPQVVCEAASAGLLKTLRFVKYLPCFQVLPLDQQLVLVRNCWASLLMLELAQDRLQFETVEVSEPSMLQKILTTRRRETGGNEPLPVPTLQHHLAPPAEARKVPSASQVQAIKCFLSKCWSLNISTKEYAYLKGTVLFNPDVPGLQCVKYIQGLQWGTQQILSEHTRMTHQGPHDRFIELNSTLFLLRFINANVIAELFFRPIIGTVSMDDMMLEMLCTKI
row,Compound,outcome
1,Cn1c(=O)n(C)c2cc(C(=O)Nc3ccc4c(c3)OCCO4)ccc21,inactive
2,Cn1c(=O)n(C)c2cc(C(=O)Nc3ccc4c(c3)OCO4)ccc21,inactive

# — PubChem BioAssay AID624301 (The Scripps Research Institute Molecular Screening Center, 2012)
